Measles CPE: protection of cells from measles virus | 1.5% of 140,000 active | Measles virus-infected cells, CPE protection, absorbance | protection (pct of control), % at 4 µM; in the data active means protection mostly above about 24%, no sharp cut-off; inactive means mostly below about 26%
sEH inhibitor: inhibitors of human soluble epoxide hydrolase. P34913. recombinant human sEH enzymatic activity assay. inhibition, % at 2 µM. 0.34% of 91,000 active; in the data active means inhibition above about 80%
Target sequence (P34913 whole entry, looked up): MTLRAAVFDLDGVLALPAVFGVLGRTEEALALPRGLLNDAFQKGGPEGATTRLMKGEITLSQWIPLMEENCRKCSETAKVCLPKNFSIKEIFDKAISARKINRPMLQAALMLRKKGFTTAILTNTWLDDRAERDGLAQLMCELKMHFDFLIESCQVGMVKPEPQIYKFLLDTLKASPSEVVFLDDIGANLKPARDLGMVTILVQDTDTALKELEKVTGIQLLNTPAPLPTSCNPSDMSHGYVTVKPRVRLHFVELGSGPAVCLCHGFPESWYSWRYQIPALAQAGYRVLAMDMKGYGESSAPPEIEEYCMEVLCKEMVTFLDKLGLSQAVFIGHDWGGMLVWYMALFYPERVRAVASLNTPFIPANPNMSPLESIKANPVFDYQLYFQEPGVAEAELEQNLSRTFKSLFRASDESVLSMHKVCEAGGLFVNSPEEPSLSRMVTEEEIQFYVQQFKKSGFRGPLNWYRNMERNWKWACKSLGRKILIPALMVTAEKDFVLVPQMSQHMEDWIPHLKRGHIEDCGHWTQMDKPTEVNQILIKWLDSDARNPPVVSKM
cytoskel mod: cytoskeleton assembly modification. HUVEC TNFa F-actin phalloidin imaging, high content. AID 836. inhibition, % at 2 µM. 0.18% of 91,000 active;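 active means inhibition above the batch mean plus 3 SD and confirmed as a hit by visual image inspection, cut at about 30% in these data, passing the limit was not always enough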
sEH activator: activators of human soluble epoxide hydrolase; P34913; purified human sEH enzymatic activity, activator screen; activation, % at 2 µM; 0.04% of 91,000 active; in the data active means activation above about 37%
Candida biofilm: kills Candida albicans biofilms; 0.14% of 85,000 active; C. albicans biofilm + clotrimazole, Alamar Blue; inhibition, % at 6 µM;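 active means inhibition above 20%; inactive means inhibition below 20%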;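 further: preformed 24 hr biofilms exposed to compound for 48 hr; 0% = biofilm without compound and 100% = blank killed by clotrimazole plus chlorhexidine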
* = called active by the depositor; · = no result given. Shown are actives, neighbours in structure and some others; about 1.9% of the full set was active somewhere.

SMILES | Measles CPE | sEH inhibitor | cytoskel mod | sEH activator | Candida biofilm
O=C(CN1C(=O)CCS(=O)(=O)c2ccccc21)Nc1cccc(F)c1 | 5.1 | 2.2 | -2.5 | -3.9 | -1.6
Cc1nc2nc3c(c(=O)n2[nH]1)CCCC3 | 29.0* | 14.2 | -15.0 | -14.5 | ·
O=C(O)c1ccccc1-c1ccccc1C(=O)NCCCO | 6.0 | -33.3 | -0.8 | 37.1* | 5.0
CC(C)=CC(=O)Nc1nnc(C)s1 | 37.8* | 0.7 | 1.3 | -1.0 | 2.4
COc1cccc(-c2nc(CS(=O)(=O)CC(=O)NCCCOC(C)C)c(C)o2)c1 | 40.8* | -3.3 | 32.0 | 2.0 | 0.9
COc1cccc(/C=N/NC(=O)c2ccc(COc3ccc(Cl)cc3Cl)o2)c1 | 52.1* | 60.7 | -35.5 | -59.7 | ·
Cc1c(/C=N/NC(=O)CNc2ccccc2)c2ccccn2c1C(=O)c1ccccc1 | 23.3* | · | · | · | ·
O=C(NCCc1ccccc1)C1CCN(S(=O)(=O)c2cccc3nsnc23)CC1 | 49.1* | 21.9 | 25.8 | -23.7 | 5.7
O=C(CCOc1ccccc1)Nc1ccc(S(=O)(=O)N2CCCC2)cc1 | 19.5 | 18.9 | 2.5 | -19.4 | ·
Cc1oc(-c2ccccc2F)nc1CN1CCC(C(=O)NC2CCCCCCC2)CC1 | 2.9 | 91.1* | 6.7 | -91.0 | 4.7
CCN(CC)S(=O)(=O)c1ccc(N=NC2=C(O)CCCC2=O)cc1 | 34.0* | · | · | · | ·
O=C(NCc1ccccc1)c1cccc(Br)n1 | 44.4* | · | · | · | ·
Cc1nc(SCC(O)CCl)c([N+](=O)[O-])[nH]1 (stereo unspecified) | 9.6 | 8.1 | -0.8 | -5.8 | 7.2
O=c1oc(-c2ccco2)nc2ccccc12 | 8.2 | 2.6 | -12.1 | -0.2 | 5.8
Cc1cc(NC(=O)c2ccco2)ncc1NC(=O)Cc1ccccc1 | 30.9* | · | · | · | 0.6
O=C(NCC1CCCO1)c1c(O)c2cccc3c2n(c1=O)CC3 (stereo unspecified) | 55.4* | 7.4 | -9.4 | -5.8 | 0.6
Cc1ccc(S(=O)(=O)N(CC(=O)NCc2ccco2)Cc2ccc(F)cc2)cc1 | 10.1 | -1.3 | 100.0* | 5.0 | ·
CC(NS(=O)(=O)c1ccccc1)C(c1cccs1)N1CCN(c2ccccc2)CC1 (stereo unspecified) | 2.2 | · | -6.2 | · | 1.2
CN(C)c1ccc(/C=C/c2cc[n+](C)cc2)cc1 | 49.4* | -10.7 | · | 7.5 | -1.4
O=C(NNC(=O)c1cc(OCC(F)(F)F)ccc1OCC(F)(F)F)c1cccc(C(F)(F)F)c1 | 78.3* | · | · | · | ·
O=C(Cc1cccs1)Nc1nc2c(s1)CCCC2 | 92.5* | 7.4 | 10.3 | -7.9 | 2.6
COCC(=O)NNS(=O)(=O)c1ccccc1[N+](=O)[O-] | 19.9 | · | · | · | ·
CC1CCN(C(=O)CSc2nnc(Cc3cc(=O)[nH]c(=O)[nH]3)n2-c2ccc(Cl)cc2)CC1 | 1.5 | 0.7 | -19.8 | -0.7 | -2.5
Cn1cc(C(=O)NCCN2CCN(c3ccccc3F)CC2)c2c3ccccc3n(C)c2c1=O | · | · | · | · | 6.4
O=C(/C=C/c1ccc([N+](=O)[O-])cc1)Nc1cccnc1 | 2.1 | -10.2 | · | 7.2 | ·
SMILES | Measles CPE | sEH inhibitor | cytoskel mod | sEH activator | Candida biofilm
Cc1ccccc1NC(=O)c1ccccc1NC(=O)c1ccco1 | 26.0 | 9.9 | -8.8 | -4.9 | 2.5
CCOc1ccc(N(CC(=O)Nc2ccccc2C(=O)N2CCOCC2)S(=O)(=O)c2ccc(F)cc2)cc1 | 7.4 | · | · | · | ·
COc1ccc(CCNc2oc(COc3ccccc3F)nc2C#N)cc1 | 26.0 | 2.0 | 61.9* | -2.7 | -5.0
CC(C)C(C)NC(=O)COc1ccc(-c2ccccc2)cc1 (stereo unspecified) | 17.7 | -5.8 | -9.6 | 7.3 | 8.2
Cc1ccc(NS(=O)(=O)c2ccc(CCC(=O)NCCCOC(C)C)cc2)cc1 | 24.7* | · | · | · | ·
COc1cccc2c(=O)n(CC(=O)Nc3ccccc3)ccc12 | 90.2* | -8.5 | 5.2 | 7.4 | 2.5
Cc1ccc(C(C)C)c(OCCNC(=S)Nc2cccc3ccccc23)c1 | 11.5 | 10.9 | -50.9 | -11.8 | ·
CCOC(=O)c1c(C2COc3ccccc3O2)csc1NC(=O)c1ccco1 (stereo unspecified) | 3.8 | 4.5 | -15.0 | -6.9 | -0.1
CCOc1cc(N2CCCC2)ccc1[N+](=O)[O-] | 5.8 | · | · | · | ·
CCN(CC)S(=O)(=O)c1ccc(Cc2ncc(C(F)(F)F)cc2Cl)s1 | 3.4 | 5.2 | · | -6.5 | 1.8
CCCCOCC1CN(c2ccccc2)C(=O)CS1 (stereo unspecified) | 12.3 | 5.9 | 9.4 | -6.6 | 1.1
CC(C)=CC(=O)OCC(=O)Nc1ccc(Cl)cn1 | 13.9 | -6.3 | -4.3 | 5.1 | -3.8
O=C(NCCC1=CCCCC1)c1ccc2c(c1)N(Cc1ccccc1)C(=O)CS2 | 4.7 | 82.0* | 4.8 | -82.5 | 1.9
O=C(CSc1nnc(-c2ccccc2O)o1)Oc1ccc(OCc2ccccc2)cc1 | 4.7 | 2.9 | -0.5 | -1.8 | -4.0
CCOC(=O)c1c(NC(=O)C2c3ccccc3Oc3ccccc32)sc(C(=O)N(CC)CC)c1C | 3.8 | 18.2 | 18.5 | -17.6 | ·
CCCn1c(N)c(C(=O)CSc2nnnn2-c2ccc(O)cc2)c(=O)n(C)c1=O | 11.0 | -13.5 | -7.2 | 16.0 | 83.4*
CN(C)CCNS(=O)(=O)c1ccc(N2CCN(c3ccc(F)cc3)CC2)c([N+](=O)[O-])c1 | 14.8 | · | · | · | ·
CC(C)(C)C1=Nn2c(nnc2C2CCCCC2)SC1 | 3.0 | 9.0 | 9.2 | -5.5 | 6.8
O=C(OCC(=O)N1CCCc2ccccc21)c1cccnc1Cl | 38.6* | · | · | · | ·
Cn1ncc(C#N)c1/N=C/N1CCCC1 | 16.1 | -10.6 | 6.1 | 7.4 | -1.8
CC(=O)c1cccc(NC(=O)NCc2cccnc2)c1 | 22.4 | -2.0 | 50.2* | 0.0 | 2.3
Cn1c(CNc2ccc(Cl)cc2)nnc1SCc1ccccc1 | 2.2 | -7.1 | 16.5 | 7.2 | 2.7
O=C(CCc1ccccc1)Nc1ccc(NC(=O)c2ccco2)cc1 | 0.2 | -5.6 | -5.4 | 6.0 | ·
CC(NS(C)(=O)=O)C(c1cccs1)N1CCN(Cc2ccccc2)CC1 (stereo unspecified) | 30.8* | · | · | · | -1.2
COc1ccc(-c2nnc(SCC(=O)c3cccs3)n2-c2ccc(Cl)cc2)cc1 | 22.4 | · | · | · | ·
SMILES | Measles CPE | sEH inhibitor | cytoskel mod | sEH activator | Candida biofilm
COc1ccc(/C=N/Nc2snc(SC)c2C#N)cc1OC | 44.2* | 1.4 | 25.5 | 2.1 | 12.3
O=C(COc1cccc(NC(=O)c2ccco2)c1)c1ccccc1 | 10.1 | 17.3 | -7.1 | -18.2 | 7.1
COc1cccc(C(=O)N/N=c2\sc3ccccc3n2C)c1 | 25.9* | · | · | · | ·
O=S(=O)(NCCCCCNS(=O)(=O)c1ccccc1)c1ccccc1 | 15.3 | 9.6 | 2.9 | -8.9 | 9.6
Cc1[nH]c2ccccc2c1Cc1nnc(SCc2ccccc2)o1 | 7.2 | · | 3.0 | · | 7.3
CCN(CC)S(=O)(=O)c1ccc(Oc2ccccc2)cc1 | 6.7 | 3.0 | -6.6 | -0.7 | 8.1
CCc1ccc2[nH]c(=O)c(CN(Cc3ccco3)S(=O)(=O)c3ccc4c(c3)OCCO4)cc2c1 | 4.0 | -42.4 | 13.6 | 39.1* | 0.5
Cc1nc2ccccn2c1C(=O)NN=C1C2CC3CC(C2)CC1C3 | 37.5* | · | · | · | ·

Screening results (PubChem BioAssay)
